# Among all 48,000 compounds or so, about 13,000 (27%) showed an effect of 50% or more. The list shows a part of the results.
# System: Wolbachia pipientis
# Assay: Anti-Wolbachia Cell-Based Screen
# Format: functional
# Set-up: scale not given: in the data most compounds retested in dose-response had high values
# Conditions: 5 µM
row,Compound,Percent Effect [%]
1,O=C(Nc1cc(C(F)(F)F)c[nH]c1=O)N1CCCSCC1,-10.12
2,Cc1cc(C(=O)NCc2ccnc(N3CCN(C)CC3)c2)c(C)s1,0.2044
3,Cc1cc(C)n2nc(C(=O)N3CCCC4(CNC(=O)O4)C3)cc2n1 (centres undefined),1.638
4,CNc1cc(C)nc(N2CCC3(CC2)[C@H](O)C[C@@H]3OCCO)n1,4.937
5,O=S(=O)(N1CCCCCC1)N1CCN(Cc2ccc(F)cc2Br)CC1,6.465
6,COCC(=O)Nc1cnc(N2CCN(c3ccccc3)CC2)nc1,-8.386
7,CCN1Cc2cc(F)ccc2N(C(C)=O)CCC1=O,105.8
8,COc1nc2c(cc1C(=O)N1CC[C@H](CO)[C@@H](O)C1)CCC2,9.103
9,N#CC1C(=O)Nc2c(cnn2C2CCCC2)C12CCCC2 (centres undefined),15.25
10,O=C(Nc1cc(-c2ccccn2)no1)C1CC1,-13.86
11,COc1ncccc1C(=O)N1CCC(c2nc3c(C)cccc3[nH]2)CC1,-11.64
12,Cc1cccc(C(=O)NC2CCN(c3cnn(C)c3)C2=O)n1 (centres undefined),-1.568
13,Cc1noc(C)c1CNS(=O)(=O)N(C)Cc1ccccc1Br,-0.1877
14,O=C(c1cccc(-c2ncc[nH]2)c1)N1CCC(N2CCCC(O)C2)CC1 (centres undefined),-7.829
15,Cc1nc(COCc2nc3c(o2)CN(C(=O)c2ccc[nH]2)C3)cs1.O=C(O)C(F)(F)F,-0.815
16,CN1CC(=O)N(c2ccccc2)CC12CCN(S(C)(=O)=O)C2.O=C(O)C(F)(F)F (centres undefined),10.77
17,CCn1nc(C)cc1C(=O)N1C[C@@H](CN(C)C)[C@@H](CO)C1,107.3
18,COc1ncccc1-c1nc(-c2ccccn2)nn1C1CCS(=O)(=O)C1 (centres undefined),10.63
19,Cc1nc(CN2CCCN(c3nccs3)CC2)no1,78.71
20,COCCN1CCc2ncnc(OC(C)C)c2CC1.O=C(O)C(F)(F)F,107.2
21,CC(c1cccc(Cl)c1)N(C)CCS(=O)(=O)CCC(N)=O (centres undefined),6.991
22,CNC(=O)C(CCSC)NC(=O)c1ccc2ccccc2n1 (centres undefined),4.672
23,Cc1cccc(C(=O)N2C[C@@H]3[C@H](CC(=O)NC(C)C)[C@@H]3C2)n1.O=C(O)C(F)(F)F,-21.16
24,COC(=O)CCC(=O)N1CCCC2(CCCN2Cc2cccc(F)c2)C1.O=C(O)C(F)(F)F (centres undefined),107.2
25,CCC(CO)N(Cc1ccccn1)C(=O)c1ccc(C)c(Cl)c1 (centres undefined),-8.3
26,O=C1CCNc2ccccc2CN1Cc1ccco1,99.7
27,OC1(CN2CCOC(CNc3cccnn3)C2)CCCCC1 (centres undefined),90.58
28,Cc1nc(CN(C)C2CCN(Cc3ccc4c(c3)OCCO4)C2)no1 (centres undefined),-0.871
29,O=C(Nc1ccccc1)C1CN(Cc2ccco2)CC12CCOCC2.O=C(O)C(F)(F)F (centres undefined),-4.746

# Reference: ChEMBL document CHEMBL3988442, “University of Dundee, Small-Polar-MMV Screening Library” (2021)
